Measurements from PubChem BioAssay AID540333 (Southern Research Specialized Biocontainment Screening …, 2011).
In all, about 10,000 compounds went through this assay and about 320 (3.2%) were called active. The list comes from a sample in which actives are over-represented; it also holds similar structures and randomly drawn compounds. A number with no mark means an inactive call. Rule as the data show it: active = CPE inhibition mostly above about 9.1% (no sharp cut-off); inactive = mostly below about 7.2%.

Assay: Dengue virus cytopathic effect inhibitors, cell-based, CPE readout, HTS (AID 540333)
Settings: Dengue virus CPE inhibition in host cells, at 20 µM; hits give high values

Row | Compound | CPE inhibition
1 | C=CCOC(=O)C1=C[C@@H](c2coc3ccccc3c2=O)C[C@@H](OCCCCO)O1 | inactive
2 | Cc1cccc(C)c1-n1c(C)cc(/C=N\NC(=O)CC(=O)NC2CCCCC2)c1C | 0.17%
3 | COc1ccc(NS(=O)(=O)c2ccc(OC)c(NC(=O)CCC3CCCCC3)c2)cc1 | 0.695%
4 | COc1ccccc1[C@@H]1C(c2cccc(Cl)c2)=NN(c2ccccc2)[C@H]1C(=O)N1CCOC1=O | 19.3% (active)
5 | CCOc1cc(/C=C(\C#N)C(N)=O)ccc1OS(=O)(=O)c1ccccc1 | 0.64%
6 | COc1ccc(NS(=O)(=O)c2ccc(N3CCOCC3)c(NC(=O)c3ccc(OC)cc3)c2)cc1 | inactive
7 | COc1ccc(NC(=O)CCC2CCCCC2)cc1S(=O)(=O)N1CCCCC1 | 11.6% (active)
8 | COC(=O)C1=NN(c2cccc(C)c2)C2C(=O)N(c3ccccc3OC)C(=O)C12 (stereo unspecified) | 0.91%
9 | CC1CCCC(NC(=S)NC(=O)c2ccccc2Br)C1C (stereo unspecified) | 21.1% (active)
10 | COc1ccc(N=C2SC(CC(=O)Nc3ccccc3F)C(=O)N2Cc2ccco2)cc1 (stereo unspecified) | 0.295%
11 | Cc1cc(C)nc(NC(=NCCc2c[nH]c3ccccc23)NC(=O)Nc2ccc(Cl)c(Cl)c2)n1 | 7.48%
12 | CCOc1cc(/C=C2\C(=O)N(CCc3ccc(OC)c(OC)c3)C(C)=C2C(=O)OC)ccc1O | 2.62%
13 | COCCNC(=S)N/N=C(\C)c1ccc2cc(OC)ccc2c1 | 0.1%
14 | O=C(COc1ccc(Cl)cc1)OCC(=O)N1CCCc2ccccc21 | inactive
15 | CCOC(=O)N1CCN(C(=O)c2ccc(-n3c(C)ccc3C)cc2)CC1 | 0.68%
16 | CCCOP(=O)(c1ccc(N(C)C)cc1)C(Nc1ccccc1)c1ccc(N(C)C)cc1 (stereo unspecified) | 0.64%
17 | COc1cc2c(cc1OC)CN(C(=S)Nc1c(C)cccc1C)CC2 | inactive
18 | CCn1ncc(/C=C/C(=O)C2CC2)c1C | 2.21%
19 | COC(=O)CNC(c1ccccc1)c1cc(Br)ccc1NC(=O)CNC(=O)OCc1ccccc1 (stereo unspecified) | 16.5% (active)
20 | COc1ccc(N2CCN(CC(=O)Nc3sccc3C#N)CC2)cc1 | inactive
21 | O=S(=O)(Nc1ccc2ccccc2c1)c1ccccc1 | inactive
22 | CCCn1c(SC(C(=O)Nc2cccc(OC)c2)c2ccccc2)nc2ccccc2c1=O (stereo unspecified) | 0.175%
23 | C=CCN1C(=O)S/C(=C/c2ccc(Sc3nc4ccccc4[nH]3)o2)C1=O | 12.1% (active)
24 | CCCCOC(=O)/C=C/c1ccc(OC(=O)OC)c(OC(=O)OC)c1 | inactive
25 | CN(c1ccccc1)S(=O)(=O)c1ccc(Cl)c(C(=O)NCCc2c[nH]c3ccccc23)c1 | 2.39%
26 | Cc1ccc(NC(=O)CSc2nnc(-c3cccs3)o2)cc1S(=O)(=O)N1CCCCC1 | inactive

Row | Compound | CPE inhibition
27 | CCOC(=O)c1c(-c2ccc(F)cc2)csc1NC(=O)CCN1C(=O)c2ccccc2C1=O | 1.4%
28 | Cc1nn(-c2ccccc2)c(N)c1C(O)(C(F)(F)F)C(F)(F)F | 0.32%
29 | CCOC(=O)c1c(CSc2ccc(C)cc2)oc2ccc(O)cc12 | 20.7% (active)
30 | COc1ccc(C(=O)NCC(=O)NCC(c2ccco2)N(C)C)cc1OC (stereo unspecified) | inactive
31 | COc1ccc(CCNC(=O)c2ccccc2N(C)S(=O)(=O)c2ccccc2)cc1 | inactive
32 | C=CCC(C(=O)Oc1c(C(C)(C)C)cc(C)cc1C(C)(C)C)c1ccccc1 (stereo unspecified) | 12.5% (active)
33 | Cn1cc([N+](=O)[O-])c(C(=O)Nc2ccn(C34CC5CC(CC(C5)C3)C4)n2)n1 | 9.72% (active)
34 | S=C(NCCCNC(=S)Nc1ccccc1)Nc1ccccc1 | inactive
35 | Cc1ccc(NC(=O)CSc2ccccc2NC(=O)c2ccccc2)cc1Cl | 2.96%
36 | Cc1ccc(/C=C2\SC(=S)N(CCCC(=O)Nc3nccs3)C2=O)cc1 | 0.46%
37 | CC(C)[C@H](NS(=O)(=O)c1ccccc1)C(=O)OCC(=O)Nc1ccccc1Sc1ccccc1 | 24.5% (active)
38 | CCCc1nc2c(c(=O)c3ccccc3n2C)c(=O)n1-c1ccc(F)cc1 | 1.89%
39 | CCOC(=O)C(=CNc1ccc(NC2=NCC(C)S2)cc1)C(=O)OCC (stereo unspecified) | 10.9% (active)
40 | CSCCC(NS(=O)(=O)c1ccc(Cl)cc1)C(=O)OCc1cccc(Cl)c1 (stereo unspecified) | 12% (active)
41 | Cc1ccc(-c2nn(-c3ccccc3)cc2/C=C/C(=O)Nc2nccs2)cc1 | 3.35%
42 | O=C(NC(=S)Nc1cccc(NC(=O)c2ccccc2)c1)c1cccc([N+](=O)[O-])c1 | 0.91%
43 | Cc1ccnc(NC(=S)NC(=O)c2cncc(Br)c2)c1 | 0.165%
44 | CC1CC(C)CN(C(=O)C(NS(=O)(=O)c2ccc(Br)s2)c2ccccc2)C1 (stereo unspecified) | 24.6% (active)
45 | NS(=O)(=O)c1ccc(NC(=S)N2CCN(c3ccccc3)CC2)cc1 | 0.43%
46 | O=C(O)CCN1CC2([N+](=O)[O-])C=CC(=O)C([N+](=O)[O-])(C1)C2CC(=O)c1ccccc1 (stereo unspecified) | 0.01%
47 | Cc1ccc(NC(=O)Cc2ccc(Cl)c(Cl)c2)cc1S(=O)(=O)N(C)C | 11.7% (active)
48 | COCCn1c(=NC(=O)c2nc3ccccc3s2)sc2cc(S(C)(=O)=O)ccc21 | 6.63%
49 | O=S(=O)(c1ccc(Cl)cc1)N1CCN(C(=S)Nc2ccc(F)c(Cl)c2)CC1 | 13.6% (active)
50 | Cc1ccc2c(c1)/C(=N/N1C(=O)c3ccccc3C1=O)C(=O)N2 | inactive
51 | O=C1NC(c2ccc(-c3ccccc3[N+](=O)[O-])o2)C(C(=O)c2ccc(Cl)cc2)C(O)(C(F)(F)F)N1 (stereo unspecified) | 30.5% (active)
52 | O=C(/C=C\Nc1ccc(Br)cc1)c1cccnc1 | 0.09%

Row | Compound | CPE inhibition
53 | O=C(CSc1nc2ccccc2c(=O)n1-c1ccc(F)cc1F)c1c[nH]c2ccccc12 | 2.1%
54 | O=C(NC1(C(F)(F)F)NC(=O)N(CCc2ccccc2)C1=O)C1CC1 (stereo unspecified) | inactive
55 | Clc1ccc(-n2nnnc2CN2CCOCC2)cc1Cl | 0.27%
56 | CC(C)Sc1nnc(CNC(=O)C23CC4CC(CC(C4)C2)C3)n1Cc1ccccc1 | 14.9% (active)
57 | COC(=O)c1ccc(COc2cccc3c2CCN(Cc2cccc(C)c2)C3=O)o1 | 0.825%
58 | Cc1ccc(/C=N/n2c(C)cc(C)c(C#N)c2=O)o1 | 1.26%
59 | O=C1C(Cc2ccc(Br)cc2)SC(=Nc2ccccc2)N1c1ccccc1 (stereo unspecified) | 12.3% (active)
60 | COc1cccc(N2C(C(C)=O)=NN(c3ccccc3)C2c2ccc(N3CCOCC3)cc2)c1 (stereo unspecified) | 2.42%
61 | Cc1ccc(-n2nc(C)c(C3(O)C(=O)N(C(C)C)c4ccccc43)c2N)cc1 (stereo unspecified) | inactive
62 | CCOC(=O)c1cc(-c2ccccc2)sc1NC(=O)C(C)Sc1nnc(N)s1 (stereo unspecified) | 19% (active)
63 | O=C(CSc1ccccc1)Nc1cc(Cl)ccc1Oc1ccccc1 | 3.48%
64 | Cc1ccc(-n2c(SCC(=O)N3c4ccccc4Sc4ccccc43)nnc2-c2ccncc2)cc1 | 13.2% (active)
65 | O=C1CN(C(=O)COc2ccc(Br)cc2F)c2ccccc2N1 | inactive
66 | CC(C)(C)C1CCC(=NNC(=O)CN(c2ccccc2)S(=O)(=O)c2ccccc2[N+](=O)[O-])CC1 (stereo unspecified) | inactive
67 | CCN(CC)S(=O)(=O)c1cc(NC(=O)COc2ccc(C#N)cc2OC)ccc1C | inactive
68 | O=S(=O)(NC1CCCCC1Nc1ccc(Cl)cc1)c1ccccc1 (stereo unspecified) | 12.2% (active)
69 | O=c1nc2s/c(=C\c3ccc(-c4ccccc4[N+](=O)[O-])o3)c(=O)n2nc1-c1ccccc1 | inactive
70 | Cc1cc(C)c(S(=O)(=O)Nc2ccccc2-c2ccccc2)c(C)c1 | 20.4% (active)
71 | COc1cc(/C=N/NC(=O)C2COc3ccccc3O2)cc(OC)c1OC (stereo unspecified) | inactive
72 | CC12CCC(C(=O)N(c3cccc(Cl)c3)C1=O)C2(C)C (stereo unspecified) | inactive
73 | COc1cccc(/C=C(/C#N)c2ccc(F)cc2)c1OCc1cccc(C(=O)O)c1 | inactive
74 | COc1ccc(OCC(=O)N2c3ccccc3CCc3ccccc32)cc1 | inactive
75 | O=C1COc2cc(ccc2[N+](=O)[O-])Oc2ccc(cc2Cl)C(=O)CCCCO1 | inactive
76 | CCOP(=O)(OCC)C(NC(=O)Nc1ccccc1)C(N)=O (stereo unspecified) | 1.93%
77 | CCn1c(C)cs/c1=N\C(=S)Nc1ccccc1C | 0.08%
78 | O=C(COC(=O)CC1c2ccccc2CCN1S(=O)(=O)c1ccccc1)Nc1ccccc1 (stereo unspecified) | 0.325%

Row | Compound | CPE inhibition
79 | CC1CC(=O)N(c2ccc(NCc3ccc(Cl)cc3)c([N+](=O)[O-])c2)C1=O (stereo unspecified) | 0.275%
80 | CC(C)c1ccccc1NC1=CC(=O)CC(C)(C)C1 | 1.06%
81 | COc1ccc(-c2cc(C(=O)OCC(=O)Nc3ccc4c(c3)OCO4)c3ccccc3n2)cc1 | 0.175%
82 | Cc1ccc(NC(=O)c2cccs2)cc1S(=O)(=O)Nc1cccc(Cl)c1 | 7.68%
83 | O=C(/C=C/c1ccc(Cl)cc1Cl)NCCSCc1ccccc1 | 0.45%
84 | Cc1cc(C(=O)N/N=C/c2cc(Cl)cc([N+](=O)[O-])c2O)c2ccccc2n1 | 0.08%
85 | O=C(Cc1ccccc1)Nc1cc(Cl)ccc1Sc1ccccc1 | 0.52%
86 | Cc1ccccc1NC(=O)C1CCCN1/C=C/C(=O)C(F)(F)F (stereo unspecified) | inactive
87 | C=CCNC(=O)C12CCC(C)(C(=O)C1Br)C2(C)C (stereo unspecified) | 0.36%
88 | S=C(Nc1ccc(Oc2ccccc2)cc1)NC1CCCCCC1 | 0.02%
89 | COC(=O)[C@H]1[C@H](CCc2ccccc2)NC(=O)N(Cc2ccccc2)[C@@H]1C | inactive
90 | CC12CCC(C(=O)N(NC(=O)c3cccnc3)C1=O)C2(C)C (stereo unspecified) | 2.09%
91 | Cc1ccc(S(=O)(=O)N(C)Cc2ccc(C(=O)N/N=C/c3ccc(OC(F)F)cc3OC(F)F)cc2)cc1 | 2.12%
92 | Cn1cnnc1SC1c2cccc3cccc(c23)C1NS(=O)(=O)c1ccccc1 (stereo unspecified) | 0.485%
93 | Cc1ccc(Nc2ccc(C(=O)NCCc3ccccc3)cn2)cc1 | 0.525%
94 | CCc1cccc(C)c1NC(=O)CSc1nc(-c2ccccc2F)nc2nc[nH]c12 | inactive
95 | CCNC(=S)N1CCN(CC(=O)Nc2ccc(Br)cc2)CC1 | 2.06%
96 | O=C(NC(=S)NC1CCSC1=O)c1cccs1 (stereo unspecified) | 12.2% (active)
97 | C/C(=N\Nc1nc(Cl)c(Cl)cc1Cl)c1ccc(S(=O)(=O)NCc2ccco2)cc1 | 8.5% (active)
98 | Cc1ccc(C)n1-c1ccc(NC(=O)c2ccccc2)cc1 | inactive
99 | CC1CCC(=NNc2ccc(C(F)(F)F)cc2[N+](=O)[O-])CC1 (stereo unspecified) | 0.085%
100 | CCOC(=O)CN1C(=O)N[C@@H](c2ccccc2)[C@@H](C(=O)OC)[C@H]1C | 0.065%
101 | CC1CN(CC(=O)Nc2ccccc2Sc2ccccc2)CC(C)O1 (stereo unspecified) | 0.145%
